Here are results for 42 compounds from PMC4336329 (PLoS ONE, 2015).

Screen size: about 310,000 compounds; about 2,200 (0.71%) showed an effect of 50% or more. Effects have a minus sign here. What follows is part of a selection rich in strong results, with near analogues and random picks from the rest.

In the test the target is human ether-à-go-go-related gene (hERG) potassium channel (human, UniProt Q12809). Briefly: primary screen, population patch clamp on CHO cells stably expressing hERG; higher = less effect of the substance.
Sequence of human ether-à-go-go-related gene (hERG) potassium channel (Q12809 whole entry, looked up): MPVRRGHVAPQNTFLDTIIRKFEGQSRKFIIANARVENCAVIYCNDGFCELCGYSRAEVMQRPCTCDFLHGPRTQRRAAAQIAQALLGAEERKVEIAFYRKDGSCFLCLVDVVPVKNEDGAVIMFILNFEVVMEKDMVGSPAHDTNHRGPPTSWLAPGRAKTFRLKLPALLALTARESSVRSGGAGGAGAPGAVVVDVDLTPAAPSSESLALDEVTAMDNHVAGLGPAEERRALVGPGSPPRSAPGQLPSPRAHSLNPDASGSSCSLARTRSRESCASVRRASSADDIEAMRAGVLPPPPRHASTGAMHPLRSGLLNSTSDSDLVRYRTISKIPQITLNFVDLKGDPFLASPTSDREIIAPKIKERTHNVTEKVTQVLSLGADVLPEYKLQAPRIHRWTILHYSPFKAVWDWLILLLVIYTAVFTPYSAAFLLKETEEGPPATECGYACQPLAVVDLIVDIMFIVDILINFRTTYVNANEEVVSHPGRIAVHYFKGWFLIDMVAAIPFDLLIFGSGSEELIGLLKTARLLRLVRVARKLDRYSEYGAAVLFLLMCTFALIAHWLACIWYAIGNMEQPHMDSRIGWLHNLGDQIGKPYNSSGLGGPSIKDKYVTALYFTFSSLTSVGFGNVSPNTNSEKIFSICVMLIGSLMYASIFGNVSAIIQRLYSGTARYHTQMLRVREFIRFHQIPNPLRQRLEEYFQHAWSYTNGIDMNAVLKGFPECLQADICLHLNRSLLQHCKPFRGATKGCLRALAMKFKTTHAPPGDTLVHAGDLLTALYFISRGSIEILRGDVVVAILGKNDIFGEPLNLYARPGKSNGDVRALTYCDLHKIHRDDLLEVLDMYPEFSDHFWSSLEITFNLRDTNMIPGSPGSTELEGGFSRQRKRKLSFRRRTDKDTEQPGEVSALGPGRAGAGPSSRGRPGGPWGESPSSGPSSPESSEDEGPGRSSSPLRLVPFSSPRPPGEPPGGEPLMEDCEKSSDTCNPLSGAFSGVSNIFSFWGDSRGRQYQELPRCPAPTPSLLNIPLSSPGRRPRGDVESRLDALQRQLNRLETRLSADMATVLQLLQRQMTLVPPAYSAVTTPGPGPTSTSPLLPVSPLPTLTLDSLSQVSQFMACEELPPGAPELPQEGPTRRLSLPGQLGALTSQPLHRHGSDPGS
For the compound `CCc1ccc2c(CN(CC)Cc3nc4ccccc4c(=O)[nH]3)cc(=O)oc2c1`, the “hERG current change (%, negative = inhibition) at 1uM” value was -60.5%.
The same measure for `CCN1CCN(C(c2ccc(OC)cc2)c2nnnn2Cc2ccc3c(c2)OCO3)CC1.Cl` (stereo not drawn): -17.4%.
Take `O=C(NC(Cc1c[nH]c2ccccc12)C(=O)N1CCOCC1)c1cccs1` (stereo not drawn): the “hERG current change (%, negative = inhibition) at 1uM” value is on record as 11.2%.
Under `COCCNC(=S)NC12CC3CC(CC(C3)C1)C2` stands 11.3%.
For `O=C(CN1CCCCCC1)Nc1ccc(Cl)cc1F`, the “hERG current change (%, negative = inhibition) at 1uM” value came out at 14.6%.
The same measure for `CCOc1ccc(N(CC(=O)N/N=C/c2cccnc2)S(C)(=O)=O)cc1`: 12.9%; for `COC(=O)c1sc(C(C)(C)C)cc1CS(=O)(=O)c1ccc(Cl)cc1`: 23.7%.
With `COc1cc(C(=S)N2CCOCC2)cc(OC)c1OC(=O)c1ccc([N+](=O)[O-])cc1[N+](=O)[O-]`, the “hERG current change (%, negative = inhibition) at 1uM” value was 5.28%.
Turning to `CC(C)c1csc(CN2CCN(Cc3ccccc3)C(CCO)C2)n1` (stereo not drawn), the “hERG current change (%, negative = inhibition) at 1uM” value is listed as 10.1%.
Under `Cc1ccc(CN2CCN(Cc3cnc(C)s3)CC2CCO)cc1` (stereo not drawn) stands -0.701%; under `O=C(Nc1ccnn1C1CCN(Cc2ccc(Cl)cc2)CC1)C1CCCC1`, -37.2%; under `COc1ccc(NC(=O)CN2CC(c3ccccc3)CC2=O)cc1OC` (stereo not drawn), 12.3%.
The same measure for `CC(C)Cc1ccc(C(C)C(N)=Nc2ccc(O)cc2)cc1.Cl` (stereo not drawn): -71.8%; for `O=C(c1cc([N+](=O)[O-])ccc1N1CCOCC1)N1CCN(c2ccccc2)CC1`: 7.19%.
Under `CCOC(=O)c1c(-c2ccc(C)cc2C)csc1NC(=O)CSc1nnnn1C` stands -3.8%; under `Cc1ccc(Cl)cc1NC(=O)c1ccc(CSc2nnnn2C)cc1`, 9.74%; under `O=C(Nc1ccccc1)C1CC=CCC1C(=O)OCC1CCCO1` (stereo not drawn), -5.31%.
Take `O=C(c1cc2cc(F)ccc2[nH]1)N(Cc1cccnc1)CC1CCCN(C2CCCCC2)C1` (stereo not drawn): the “hERG current change (%, negative = inhibition) at 1uM” value is on record as -81%.
For `CCOCCCNC(=S)Nc1cc(OCC)c(NC(=O)c2ccco2)cc1OCC`, the “hERG current change (%, negative = inhibition) at 1uM” value was 7.7%.
`CSCCC(NC(=O)OCc1ccccc1)C(=O)NCc1cccnc1` (stereo not drawn): the “hERG current change (%, negative = inhibition) at 1uM” value is given as 9.52%.
The same measure for `CCOC(=O)C1(Cc2cccc(OC)c2)CCN(Cc2ccc(OC)c(O)c2)CC1`: -16.9%.
The same measure for `Cc1cc(C(=O)CN2C(=O)NC3(CCCCC3)C2=O)c(C)n1-c1ccc2c(c1)OCO2`: 5.94%; for `Cc1ccc(OCC(=O)Nc2ccc3c(c2)nc(CCN2CCC(C)CC2)n3C)cc1`: -53.3%.
Under `COc1ccc(/C=N/NC(=O)c2ccccc2[N+](=O)[O-])cc1CN1CCc2cc(OC)c(OC)cc2C1C` (stereo not drawn) stands -10.4%; under `CCCCn1c(=NC(=O)c2ccco2)c(C(=O)OCC)cc2c(=O)n3ccccc3nc21`, -44.1%.
For `COc1ccccc1NC(=O)N1CCCC1C(=O)Nc1ccc2c(c1)OCO2` (stereo not drawn), the “hERG current change (%, negative = inhibition) at 1uM” value is 2.76%.
Under `COc1ccc2c(c1OC)C(=O)OC2C1c2c(cc3c(c2OC)OCO3)CCN1C.Cl` (stereo not drawn) stands 9.06%; under `C=Cc1ccc2c(c1)OCCOCCOCCOCCOCCO2`, -70.2%.
The same measure for `O=C(N/C(=C\c1ccccc1)C(=O)N1CCCCCC1)c1ccccc1`: 21.1%; for `S=c1[nH]ncn1/N=C/c1ccccc1`: 14.4%.
Consider `Cc1cc(C)nc(/N=C(\N)Nc2ccc(SC(F)F)cc2)n1`, for which the “hERG current change (%, negative = inhibition) at 1uM” value is given as -52.9%.
Under `CCOC(=O)C1(CCc2ccccc2)CCN(Cc2ccc(C(=O)OC)cc2)CC1` stands -86.1%.
Under `Cc1nc2sccn2c(=O)c1CCN1CCC(=C(c2ccccc2)c2ccc(F)cc2)CC1` stands -78.8%; under `COc1ccc(N(C(=O)/C=C/c2ccc(OC)c(OC)c2)C2=CC3CCC(C2)N3C)cc1.Cl` (stereo not drawn), -42.8%; under `Cl.O=C(NCCN1CCOCC1)c1ccc(Cl)c(S(=O)(=O)N2CCCCCC2)c1`, -10.3%.
Under `CCc1ccc(C(C(=O)NC2CCCC2)N(Cc2cccnc2)C(=O)c2csnn2)cc1` (stereo not drawn) stands 2.84%; under `O=c1nc(-c2ccccc2)cc(C(F)(F)F)[nH]1`, 21.3%.
For `COC(=O)c1cc2occc2n1CC(=O)Nc1ccc(OC)c(OC)c1OC`, the “hERG current change (%, negative = inhibition) at 1uM” value amounted to 11.1%.
Under `CC1(C)Cc2c(cnn2-c2ccc(F)cc2)C(NC(=O)C2=NNC(=O)CC2)C1` (stereo not drawn) stands -52.1%; under `C/C(N)=C(/C#N)C(=O)COC(=O)CCSc1ccccc1Cl`, 12.1%.
Under `CCOC(=O)c1cnc2ccccc2c1NCCO` stands -15.2%; under `COc1nnc(-c2ccc(C)c(S(=O)(=O)N(C)C)c2)c2ccccc12`, -53.6%.
